From PubChem BioAssay (EPA / NIEHS) come the findings set out here.

Inconclusive results are not listed. Calls of active or inactive are those of the source. The calls were made as follows, unless noted: active = hit-call score of the fitted dose curve at least 0.9, where 1 is the maximum; inactive = score below 0.9.

Experiment [1] concerns the target Paired box protein Pax-6 (Homo sapiens) (UniProt P26367). The experiment can be described thus: ATG_Pax6_CIS: Attagene CIS-FACTORIAL HepG2 Assay for human Paired Box 6 (PAX6) (AID 2282956). The conditions noted are these: HepG2 CIS-FACTORIAL PAX6 reporter transcription, RNA readout; actives raise or lower the signal. In a few lines:
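Transient MRTU transfection of HepG2 → compound exposure 24 h → TriZol RNA, oligo(dT) RT → PCR, 6-FAM primer extension, HpaI cut → capillary electrophoresis; activity fitted both directions against DMSO.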

Experiment [2] can be described thus: ATG_PXRE_CIS: Attagene CIS-FACTORIAL HepG2 Assay for human Pregnane X Receptor Element (PXRE) (AID 2282957). Conditions: HepG2 Attagene CIS-FACTORIAL PXRE reporter, mRNA; actives raise or lower the signal. In a few lines: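 HepG2 cells transiently transfected with cis-regulated multiple reporter transcription units; endogenous factor activity measured as reporter mRNA 24 h after dosing. RT-PCR, fluorescent primer extension, HpaI digestion, capillary electrophoresis; bidirectional fit versus DMSO baseline.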

The nature of experiment [3]: ATG_PPRE_CIS: Attagene CIS-FACTORIAL HepG2 Assay for human Peroxisome Proliferator-activated Response Element (PPRE) (AID 2282958). The conditions noted are these: HepG2 PPRE cis-element reporter, Attagene transcription factor profiling; actives raise or lower the signal. The method, boiled down: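 HepG2 cells are transiently transfected with multiplexed cis-promoter reporter units to report endogenous PPAR activity. After 24 h dosing, reporter mRNA is read by RT-PCR and capillary electrophoresis. Fitting is bidirectional against DMSO.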

Experiment [4] in a line: ATG_RORE_CIS: Attagene CIS-FACTORIAL HepG2 Assay for human RAR-related Orphan Receptor Element (RORE) (AID 2282959). Conditions: HepG2 Attagene cis-factorial RORE reporter, mRNA; actives raise or lower the signal. In a few lines:
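HepG2 cells carrying transiently transfected cis-regulated reporter units; RORE-driven reporter mRNA quantified 24 h post-dosing by RT-PCR, 6-FAM primer extension, HpaI digestion and capillary electrophoresis. Bidirectional fit versus DMSO.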

Experiment [5] in a line: ATG_Sox_CIS: Attagene CIS-FACTORIAL HepG2 Assay for human SRY-box transcription factor (SOX) (AID 2282960). The conditions noted are these: HepG2 Attagene cis-factorial SOX reporter, mRNA; actives raise or lower the signal. In a few lines: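 HepG2 cells transiently transfected with multiple cis-regulated reporter units, then dosed for 24 h. Reporter mRNA quantified by RT-PCR, fluorescent labelling, HpaI digestion and capillary electrophoresis; bidirectional fit versus DMSO.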

In experiment [6] the target is Transcription factor Sp1 (Homo sapiens) (UniProt P08047). The experiment can be described thus: ATG_Sp1_CIS: Attagene CIS-FACTORIAL HepG2 Assay for human Specificity Protein 1 (Sp1) (AID 2282961). The conditions noted are these: HepG2 Sp1 cis-reporter transcription, actives raise or lower the signal. The method, boiled down: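 HepG2 cells transiently transfected with multiplexed cis-regulated reporter constructs, chemical exposure 24 h. Reporter mRNA quantified by RT-PCR with capillary electrophoresis; bidirectional fit relative to DMSO.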

Experiment [7] deals with Signal transducer and activator of transcription 3 (Homo sapiens) (UniProt P40763). The experiment can be described thus: ATG_STAT3_CIS: Attagene CIS-FACTORIAL HepG2 Assay for human Signal Transducer and Activator of Transcription 3 (STAT3) (AID 2282963). Conditions: HepG2, Attagene cis-factorial STAT3 reporter transcription; actives raise or lower the signal. In a few lines: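 Transcript-level reporter assay. HepG2 transient MRTU transfection, 24 h exposure, fluorescence detection after RT-PCR and CE; DMSO baseline.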

A short description of experiment [8]: ATG_TA_CIS: Attagene CIS-FACTORIAL HepG2 Assay for human TA Basal Promoter (AID 2282964). The conditions noted are these: HepG2 Attagene CIS-factorial TA basal promoter reporter; actives raise or lower the signal. In a few lines:
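HepG2 cells transiently transfected with multiple reporter units under cis promoter elements, reporting endogenous transcription factor activity; this endpoint tracks the TA basal promoter as background control. Reporter mRNA after 24 h dosing measured by RT-PCR/capillary electrophoresis; bidirectional fits versus DMSO.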

The nature of experiment [9]: ATG_TCF_b_cat_CIS: Attagene CIS-FACTORIAL HepG2 Assay for human T-Cell-Factor with beta-catenin (TCF/b-cat) (AID 2282965). Conditions: HepG2 TCF/beta-catenin cis-reporter transcription, actives raise or lower the signal. In a few lines: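 HepG2 cells transiently transfected with multiple cis-promoter-regulated reporter transcription units, so endogenous transcription factor activity is measured. Reporter mRNA read 24 hours after dosing by RT-PCR, fluorescent labelling and capillary electrophoresis; bidirectional fitting against DMSO.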

Experiment [10] is described as follows: ATG_TAL_CIS: Attagene CIS-FACTORIAL HepG2 Assay for human TAL Basal Promoter (AID 2282966).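 Also: background control endpoint measuring basal TAL promoter reporter mRNA not a specific factor.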 The conditions noted are these: HepG2 Attagene cis-factorial TAL promoter reporter; actives raise or lower the signal. The method, boiled down: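 HepG2 cells were transiently transfected with promoter-driven multiplexed reporter units and dosed for 24 h. Reporter mRNA was measured by RT-PCR with capillary electrophoresis fluorescence; bidirectional fits used DMSO as baseline, serving as a background control.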

Experiment [11] in a line: ATG_TGFb_CIS: Attagene CIS-FACTORIAL HepG2 Assay for human Transforming Growth Factor (TGF) (AID 2282967). The conditions noted are these: HepG2 Attagene CIS TGFb reporter, mRNA transcription; actives raise or lower the signal. The method, boiled down: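 HepG2 cells transiently transfected with cis-promoter-driven multiple reporter units measure endogenous TF activity; reporter mRNA quantified at 24 h by RT-PCR, FAM labeling, HpaI digestion and capillary electrophoresis. Bidirectional fit vs DMSO.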

Experiment [12] in a line: ATG_VDRE_CIS: Attagene CIS-FACTORIAL HepG2 Assay for human Vitamin D Receptor Element (VDRE) (AID 2282968). The conditions noted are these: HepG2 VDRE cis-reporter transcription, actives raise or lower the signal. The method, boiled down:
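RT-PCR/CE readout of reporter mRNA; HepG2, transient transfection, 24 h dosing; DMSO baseline; bidirectional analysis.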

The target in experiment [13] is X-box-binding protein 1 (Homo sapiens) (UniProt P17861). The experiment can be described thus: ATG_Xbp1_CIS: Attagene CIS-FACTORIAL HepG2 Assay for human X-box Binding Protein 1 (XBP1) (AID 2282972). Conditions: HepG2 XBP1 cis-element reporter, Attagene multiplex; actives raise or lower the signal. In a few lines:
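HepG2, transient MRTU transfection (cis-promoter driven), 24 h compound exposure. Total RNA → oligo(dT) RT → PCR → 6-FAM labeling → HpaI cut → CE. Bidirectional fit vs DMSO.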

The nature of experiment [14]: ATG_GAL4_TRANS: Attagene TRANS-FACTORIAL HepG2 Assay for GAL4 (Internal Marker) (AID 2282976; active = hit-call score of the fitted dose curve at least 0.9, where 1 is the maximum). Conditions: HepG2 Attagene TRANS GAL4 internal marker reporter. In a few lines: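 HepG2 cells transiently transfected with multiplexed GAL4-UAS reporter constructs were dosed for 24 h. Reporter mRNA was measured by RT-PCR, 6-FAM primer extension, HpaI digestion and capillary electrophoresis, and gain of signal was fitted relative to DMSO.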

Experiment [15] concerns the target Nuclear receptor subfamily 1 group I member 3 (Homo sapiens) (UniProt Q14994). The experiment can be described thus: ATG_CAR_TRANS: Attagene TRANS-FACTORIAL HepG2 Assay for human Constitutive Androstane Receptor (CAR) (AID 2282969; active = hit-call score of the fitted dose curve at least 0.9, where 1 is the maximum;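 also: activators raise reporter mRNA above DMSO so AC50 marks induction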). Conditions: HepG2 Attagene TRANS-FACTORIAL CAR reporter. In a few lines: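 HepG2 cells transiently transfected with multiplexed GAL4-UAS reporter units expressing chimeric NR-Gal4 proteins; compound exposure 24 h. Reporter mRNA measured by RT-PCR, 6-FAM labelling, HpaI digestion and capillary electrophoresis; gain-of-signal fitted against DMSO baseline.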

Experiment [16] can be described thus: ATG_M_19_TRANS: Attagene TRANS-FACTORIAL HepG2 Assay for M19 Transcription Factor (Internal Marker) (AID 2282974; active = hit-call score of the fitted dose curve at least 0.9, where 1 is the maximum). Conditions: HepG2 Attagene TRANS-FACTORIAL M19 internal marker reporter. The method, boiled down:
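HepG2 transiently transfected with GAL4-UAS multiplex reporter constructs, exposed 24 h; reporter RNA quantified by RT-PCR, 6-FAM labeling, HpaI digestion and capillary electrophoresis; internal background marker fitted upward versus DMSO.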

In experiment [17] the target is Steroid hormone receptor ERR1 (Homo sapiens) (UniProt P11474). The experiment can be described thus: ATG_ERRa_TRANS: Attagene TRANS-FACTORIAL HepG2 Assay for human Estrogen-Related Receptor alpha (ERRa) (AID 2282971; active = hit-call score of the fitted dose curve at least 0.9, where 1 is the maximum). The conditions noted are these: HepG2 Attagene TRANS reporter, ERRa transactivation. The method, boiled down:
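HepG2 cells transiently transfected with multiplexed GAL4-UAS reporter units reading chimeric ERRa-Gal4 activity; 24 h compound exposure. Reporter mRNA measured by RT-PCR, 6-FAM labelling, HpaI digest and capillary electrophoresis; gain of signal fitted versus DMSO baseline.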

Experiment [18] can be described thus: ATG_SREBP_CIS: Attagene CIS-FACTORIAL HepG2 Assay for human Sterol Regulatory Element Binding (SREBP) (AID 2282962). Conditions: HepG2 Attagene cis-factorial SREBP reporter, mRNA; actives raise or lower the signal. The method, boiled down:
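Transfected HepG2 (cis-regulated reporter library, endogenous TFs) → compound 24 h → total RNA → oligo(dT) RT → reporter-specific PCR → FAM primer extension, HpaI cut → CE fluorescence. Fit bidirectional vs DMSO.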

Experiment [19] addresses Estrogen-related receptor gamma (Homo sapiens) (UniProt P62508). Kind of experiment: ATG_ERRg_TRANS: Attagene TRANS-FACTORIAL HepG2 Assay for human Estrogen-Related Receptor gamma (ERRg) (AID 2282977; active = hit-call score of the fitted dose curve at least 0.9, where 1 is the maximum;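 also: hits increase reporter signal over DMSO so potencies reflect activators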). The conditions noted are these: HepG2 Attagene TRANS reporter, ERRg transactivation. In a few lines:
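HepG2 cells transiently transfected with multiplexed GAL4-UAS reporter units driven by chimeric NR-Gal4 proteins; 24 h exposure. Reporter mRNA quantified by RT-PCR, fluorescent labelling, HpaI digestion and capillary electrophoresis; gain of signal vs DMSO.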

Experiment [20] concerns the target Estrogen receptor (Homo sapiens) (UniProt P03372). The experiment can be described thus: ATG_ERa_TRANS: Attagene TRANS-FACTORIAL HepG2 Assay for human Estrogen Receptor alpha (ERa) (AID 2282970; active = hit-call score of the fitted dose curve at least 0.9, where 1 is the maximum). The conditions noted are these: HepG2 Attagene TRANS ERa GAL4 reporter, mRNA. The method, boiled down: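 HepG2 cells transiently transfected with multiplexed GAL4-UAS reporter units; ERa activity read via exogenous chimeric NR-Gal4 protein. After 24 hour compound exposure, reporter mRNA measured by RT-PCR with 6-FAM labelling and capillary electrophoresis; gain-of-signal fitted relative to DMSO.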

Chain of Signal transducer and activator of transcription 3 (Homo sapiens) (P40763 whole entry, looked up): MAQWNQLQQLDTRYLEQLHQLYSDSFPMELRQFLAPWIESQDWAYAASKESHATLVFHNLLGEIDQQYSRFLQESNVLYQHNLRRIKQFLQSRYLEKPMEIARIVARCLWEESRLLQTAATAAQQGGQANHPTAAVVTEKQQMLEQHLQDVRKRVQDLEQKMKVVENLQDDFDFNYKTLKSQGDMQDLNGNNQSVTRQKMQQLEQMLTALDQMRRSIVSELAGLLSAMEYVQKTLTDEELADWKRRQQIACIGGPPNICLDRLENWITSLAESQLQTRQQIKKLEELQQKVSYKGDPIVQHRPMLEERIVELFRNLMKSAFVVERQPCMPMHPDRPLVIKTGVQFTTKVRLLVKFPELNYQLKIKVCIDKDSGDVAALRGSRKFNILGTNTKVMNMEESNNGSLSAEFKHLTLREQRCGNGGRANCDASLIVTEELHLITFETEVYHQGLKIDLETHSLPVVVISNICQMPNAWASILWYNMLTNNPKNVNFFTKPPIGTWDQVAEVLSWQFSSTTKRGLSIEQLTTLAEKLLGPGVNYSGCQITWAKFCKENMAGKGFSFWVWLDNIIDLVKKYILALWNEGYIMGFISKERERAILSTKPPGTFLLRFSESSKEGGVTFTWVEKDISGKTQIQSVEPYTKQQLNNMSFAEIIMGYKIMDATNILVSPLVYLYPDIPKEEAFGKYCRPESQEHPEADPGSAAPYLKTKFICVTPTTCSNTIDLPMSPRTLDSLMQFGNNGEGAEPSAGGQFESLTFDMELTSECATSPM
Chain of Paired box protein Pax-6 (Homo sapiens) (P26367 whole entry, looked up): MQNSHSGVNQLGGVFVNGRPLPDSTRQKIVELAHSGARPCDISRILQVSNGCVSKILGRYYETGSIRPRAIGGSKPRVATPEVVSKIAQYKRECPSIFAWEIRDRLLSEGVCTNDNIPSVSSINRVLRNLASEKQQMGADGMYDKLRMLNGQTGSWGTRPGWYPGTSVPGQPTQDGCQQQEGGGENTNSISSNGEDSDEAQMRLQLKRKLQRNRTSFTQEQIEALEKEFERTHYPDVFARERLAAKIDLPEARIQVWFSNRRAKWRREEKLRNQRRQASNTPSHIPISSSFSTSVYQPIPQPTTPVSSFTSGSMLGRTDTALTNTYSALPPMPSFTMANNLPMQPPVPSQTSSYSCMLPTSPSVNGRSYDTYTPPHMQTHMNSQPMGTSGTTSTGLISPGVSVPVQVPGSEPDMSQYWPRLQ
Chain of X-box-binding protein 1 (Homo sapiens) (P17861 whole entry, looked up): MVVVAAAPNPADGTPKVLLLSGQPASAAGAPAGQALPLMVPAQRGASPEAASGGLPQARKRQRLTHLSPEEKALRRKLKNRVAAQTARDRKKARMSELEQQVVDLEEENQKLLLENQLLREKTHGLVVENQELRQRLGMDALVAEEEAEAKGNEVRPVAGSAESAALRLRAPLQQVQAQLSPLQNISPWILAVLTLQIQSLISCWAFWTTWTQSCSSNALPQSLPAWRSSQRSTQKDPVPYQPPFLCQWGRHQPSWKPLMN
Chain of Transcription factor Sp1 (Homo sapiens) (P08047 whole entry, looked up): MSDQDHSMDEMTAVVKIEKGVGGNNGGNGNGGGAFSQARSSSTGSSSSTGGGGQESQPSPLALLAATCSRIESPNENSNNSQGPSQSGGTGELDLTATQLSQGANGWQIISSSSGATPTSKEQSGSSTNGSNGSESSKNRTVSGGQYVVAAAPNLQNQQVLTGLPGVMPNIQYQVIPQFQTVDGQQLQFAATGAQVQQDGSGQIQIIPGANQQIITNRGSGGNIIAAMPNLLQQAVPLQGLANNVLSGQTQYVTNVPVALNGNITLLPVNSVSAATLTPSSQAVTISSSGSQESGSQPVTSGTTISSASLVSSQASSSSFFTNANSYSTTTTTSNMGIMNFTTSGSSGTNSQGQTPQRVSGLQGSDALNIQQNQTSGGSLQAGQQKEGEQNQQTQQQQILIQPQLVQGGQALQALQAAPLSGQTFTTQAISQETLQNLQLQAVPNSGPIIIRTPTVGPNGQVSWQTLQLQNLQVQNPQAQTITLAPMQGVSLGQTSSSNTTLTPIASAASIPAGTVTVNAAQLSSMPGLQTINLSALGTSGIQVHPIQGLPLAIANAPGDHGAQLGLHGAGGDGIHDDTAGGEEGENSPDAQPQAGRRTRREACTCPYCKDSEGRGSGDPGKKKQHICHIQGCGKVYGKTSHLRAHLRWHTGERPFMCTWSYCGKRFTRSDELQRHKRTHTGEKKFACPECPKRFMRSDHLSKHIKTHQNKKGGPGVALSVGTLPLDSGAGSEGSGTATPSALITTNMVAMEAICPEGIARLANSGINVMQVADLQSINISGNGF
Chain of Nuclear receptor subfamily 1 group I member 3 (Homo sapiens) (Q14994 whole entry, looked up, the tested form may be a part): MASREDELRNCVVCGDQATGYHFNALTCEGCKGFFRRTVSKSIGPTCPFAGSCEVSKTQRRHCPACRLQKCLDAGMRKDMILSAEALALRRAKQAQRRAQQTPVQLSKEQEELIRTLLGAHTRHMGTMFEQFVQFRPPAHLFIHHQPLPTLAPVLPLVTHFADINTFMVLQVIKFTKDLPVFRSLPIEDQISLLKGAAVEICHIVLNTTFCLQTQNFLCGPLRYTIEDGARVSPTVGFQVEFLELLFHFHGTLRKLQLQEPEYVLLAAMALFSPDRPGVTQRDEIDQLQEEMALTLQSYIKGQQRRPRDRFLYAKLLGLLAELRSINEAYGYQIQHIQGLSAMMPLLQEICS
Chain of Estrogen-related receptor gamma (Homo sapiens) (P62508 whole entry, looked up, the tested form may be a part): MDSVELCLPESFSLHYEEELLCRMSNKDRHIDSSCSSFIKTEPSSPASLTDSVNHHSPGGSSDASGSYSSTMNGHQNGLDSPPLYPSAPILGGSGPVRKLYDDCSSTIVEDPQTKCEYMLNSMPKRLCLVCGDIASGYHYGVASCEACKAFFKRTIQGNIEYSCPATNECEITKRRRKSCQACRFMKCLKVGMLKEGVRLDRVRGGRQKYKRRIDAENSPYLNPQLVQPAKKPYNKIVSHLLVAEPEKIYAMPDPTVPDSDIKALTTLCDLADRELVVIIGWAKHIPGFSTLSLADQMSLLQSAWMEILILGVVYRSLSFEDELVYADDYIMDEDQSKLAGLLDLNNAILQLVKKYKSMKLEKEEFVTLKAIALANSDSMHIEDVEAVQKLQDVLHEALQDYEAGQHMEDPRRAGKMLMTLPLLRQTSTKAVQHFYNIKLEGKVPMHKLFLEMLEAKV
Chain of Steroid hormone receptor ERR1 (Homo sapiens) (P11474 whole entry, looked up, the tested form may be a part): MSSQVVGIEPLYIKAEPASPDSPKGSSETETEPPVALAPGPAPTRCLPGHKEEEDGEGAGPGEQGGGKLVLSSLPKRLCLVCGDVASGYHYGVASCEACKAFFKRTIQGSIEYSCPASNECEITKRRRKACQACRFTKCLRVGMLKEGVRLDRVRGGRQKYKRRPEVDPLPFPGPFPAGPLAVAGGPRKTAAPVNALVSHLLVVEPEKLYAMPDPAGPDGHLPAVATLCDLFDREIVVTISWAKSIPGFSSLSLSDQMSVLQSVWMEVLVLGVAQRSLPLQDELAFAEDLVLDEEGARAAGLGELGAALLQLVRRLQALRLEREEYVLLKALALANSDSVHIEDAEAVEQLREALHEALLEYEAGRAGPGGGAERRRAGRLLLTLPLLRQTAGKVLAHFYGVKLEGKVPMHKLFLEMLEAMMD
Chain of Estrogen receptor (Homo sapiens) (P03372 whole entry, looked up, the tested form may be a part): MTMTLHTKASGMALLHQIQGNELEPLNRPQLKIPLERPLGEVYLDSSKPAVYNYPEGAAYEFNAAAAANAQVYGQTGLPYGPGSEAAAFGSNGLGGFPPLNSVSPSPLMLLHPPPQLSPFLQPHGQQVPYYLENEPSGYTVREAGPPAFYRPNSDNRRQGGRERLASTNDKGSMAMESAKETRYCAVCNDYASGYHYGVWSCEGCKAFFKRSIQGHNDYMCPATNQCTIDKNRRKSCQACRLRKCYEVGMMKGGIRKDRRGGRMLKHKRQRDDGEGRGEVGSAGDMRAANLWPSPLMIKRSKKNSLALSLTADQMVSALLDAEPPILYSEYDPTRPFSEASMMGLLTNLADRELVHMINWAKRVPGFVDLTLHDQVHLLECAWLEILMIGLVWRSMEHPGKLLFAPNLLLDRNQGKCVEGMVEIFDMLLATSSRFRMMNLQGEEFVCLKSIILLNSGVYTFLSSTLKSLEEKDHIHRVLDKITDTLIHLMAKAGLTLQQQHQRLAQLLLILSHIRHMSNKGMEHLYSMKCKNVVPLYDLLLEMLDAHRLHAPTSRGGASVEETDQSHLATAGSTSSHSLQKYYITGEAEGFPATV

In the case of `C=C(C)C(=O)O`, the molecule was called inactive in experiment [1], in [2], in experiment [3], in experiment [4], in [5] and in [6]. The molecule was called inactive in [7], in experiment [8], in [9], in experiment [10], in [11] and in experiment [12]. The call in experiment [13] and in experiment [14] was inactive.

Consider `CC1CC(OC(=O)c2ccccc2O)CC(C)(C)C1` (stereo not drawn), for which the molecule was called inactive in experiment [1], in experiment [3], in experiment [4], in experiment [5], in experiment [6] and in experiment [7]. Moreover, the result in experiment [8], in experiment [9], in experiment [11], in experiment [15], in experiment [13] and in experiment [16] was inactive. For the same molecule, the AC50 in experiment [2] was 25.8 µM (active); in [10] it was 181 µM (active).

For `NCCNCCN`, the molecule was called inactive in [1], in [2], in experiment [3], in experiment [4], in [5] and in experiment [6]. In addition, the molecule was called inactive in [7], in experiment [8], in experiment [9], in experiment [10], in [11] and in experiment [12]. Moreover, the molecule was called inactive in experiment [15], in [17], in experiment [13], in experiment [16] and in experiment [14].

Consider `CCCCCCCCCCCCCCCC(=O)OC[C@H](O)[C@H]1OC(=O)C(O)=C1O`, for which the outcome in experiment [1], in experiment [3], in experiment [4], in experiment [6], in experiment [7] and in experiment [8] was inactive. In addition, the molecule was classed as inactive in experiment [13], in experiment [14] and in experiment [19]. Also, the AC50 in [2] was 38.2 µM (active); in [5], 150 µM (active); in experiment [18] it was 100 µM (active); in experiment [9] it was 168 µM (active); in [10], 100 µM (active); in experiment [12] it was 37.1 µM (active).

With `CCC(=O)/C=C/C1C(C)=CCCC1(C)C` (stereo not drawn), the outcome in experiment [1], in [4], in [5], in experiment [6], in [18] and in [7] was inactive. Besides, the call in experiment [8], in [9], in experiment [10], in experiment [12], in [13] and in experiment [14] was inactive. The AC50 in experiment [2] is 4.76 µM (active); in experiment [3], 35 µM (active).

`CC(C)OP(=O)(CP(=O)(OC(C)C)OC(C)C)OC(C)C`: the molecule was classed as inactive in [1], in [3], in [4], in experiment [5], in [6] and in [7]. Moreover, the molecule was called inactive in experiment [8], in experiment [9], in experiment [10], in experiment [11], in experiment [12] and in [20]. For the same molecule, the outcome in experiment [13] was inactive. In addition, in experiment [2], the concentration at half-maximal activity (AC50) is 7.59 µM (active).
